Test system: not listed separately
Test: small-molecule microarray binders of probe aLefty2, primary screen, biochemical, biotinylated probe, 635/667 nm fluorescence (AID 1094);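 further: score merges spot fluorescence near 667 nm with spot signal-to-noise ratio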
Conditions: higher = more signal

Compound	composite z-score
CCCCC(=C=CC[C@@H](O)c1ccccc1OCCO)C[C@@H](O)c1ccccn1	-0.119
O=C(NCC(F)(F)F)[C@@H]1c2ccccc2C(=O)N(Cc2cc(C(F)(F)F)cc(C(F)(F)F)c2)[C@H]1c1ccc(CO)cc1	-0.217
CC(CO)N1C(=O)[C@@H]2[C@H]3C(=O)OCC=C[C@H]3OC23C=CCN(c2ccc4ccccc4c2)C(=O)[C@@H]13 (stereo partly drawn)	0.111

Test system: Noggin (protein binding on small-molecule microarray)
Test: Noggin binders on small-molecule microarray, primary screen, biochemical, 635/667 nm fluorescence (AID 1095);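 further: score merges 667 nm feature fluorescence with signal to noise over triplicate slides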
Conditions: 635 nm fluorescence, higher = more signal

Compound	composite z-score
C[C@@]1([C@@H](NS(=O)(=O)c2cccc3cccnc23)c2ccc(-c3ccccc3)cc2)C[C@H]1C1CCCCC1	-0.0642
O=C1O[C@H](c2ccccc2)[C@H](c2ccccc2)N2[C@H]1[C@@H](C(=O)N1CCN(c3ncccn3)CC1)[C@]1(C(=O)Nc3ccc(C#CC4(O)CCCCCC4)cc31)[C@H]2c1ccc(O)cc1	1.2
C=CCC(OC(C)=O)[C@@H]1[C@@H](N(Cc2ccc(-c3ccccc3)cc2)C(=O)Cc2ccc(OC)cc2)c2cc(OCCCO)ccc2N1C(=O)c1ccc2ccccc2c1 (stereo partly drawn)	0.138
O=C(NC1CC1)[C@@H]1c2ccccc2C(=O)N(C2CCCCC2)[C@H]1c1ccc(CO)cc1	-0.923
COC(=O)[C@@]1(Cc2ccccc2)[C@H]2c3cc(C(=O)N(C)C)n(Cc4nc5ccccc5[nH]4)c3C[C@H]2CN1C(=O)c1ccccc1	-0.307
C=CCOC(=O)[C@@H]1[C@H]2C(=O)O[C@H](c3ccccc3)[C@H](c3ccccc3)N2[C@H](c2ccc(OCCOC(=O)[C@@H]3C[C@@H]4C(=O)N[C@@H](CC(C)C)C(=O)N4[C@@H]3c3ccc(O)cc3)cc2)[C@@]12C(=O)Nc1ccc(I)cc12	1.69
COCCOC(=O)N1C(=O)[C@@]2(c3cc(C#CCNC(N)=O)ccc31)[C@H](C(N)=O)[C@H]1C(=O)O[C@H](c3ccccc3)[C@H](c3ccccc3)N1[C@@H]2c1ccc(O)cc1	0.173
C=CCNC(=O)[C@H]1[C@@H]2C(=O)O[C@@H](c3ccccc3)[C@@H](c3ccccc3)N2[C@@H](c2ccc(OCCO)cc2)[C@]12C(=O)Nc1ccc(C#Cc3ccc(OC)cc3)cc12	1.27
CN1C(=O)C2C=CC(C(O)c3ccc(I)cc3)N(N(c3ccccc3)c3ccccc3)C2C1=O (stereo not drawn)	-0.569
Cc1ccc(S[C@]2(C(=O)NCc3ccccc3)CC(=O)N(Cc3ccccc3Cl)[C@@H]2c2ccc(CO)cc2)cc1	-0.761
C[C@]1(C(=O)O)c2ccccc2C(=O)N(Cc2cc(C(F)(F)F)cc(C(F)(F)F)c2)[C@H]1c1ccc(CO)cc1	0.414
COC(=O)C(CC#Cc1ccc2c(c1)[C@]1(C(=O)N2)[C@H](C(N)=O)[C@H]2C(=O)O[C@H](c3ccccc3)[C@H](c3ccccc3)N2[C@@H]1c1ccccc1OCCO)C(=O)OC	0.877
COC(=O)[C@@]1(Cc2ccc(F)cc2)[C@H]2c3cc(C(=O)N(C)C)n(Cc4ccc(C(F)(F)F)nc4)c3C[C@H]2CN1C(=O)c1ccccc1	0.108
CCN1C(=O)C2CC(=O)C3C(CN(S(=O)(=O)c4ccc(C)cc4)C3c3ccc(C)cc3)C2C1=O (stereo not drawn)	-0.841
C=C[C@H](OC)[C@@H](O)c1ccc(OC)c(O)c1	-0.81
CCCCCN1CC=CC23O[C@@H]4/C=C\CCCOC(=O)C4[C@H]2C(=O)N(CCCCCO)[C@@H]3C1=O (stereo partly drawn)	-0.636
CC(C)C[C@H]1NC(=O)CNC(=O)[C@@]23C(=O)N[C@@H](Cc4ccccc4)C2[C@H](C)[C@@]2(C)O[C@H]2C3/C=C/C/C=C\CNC1=O (stereo partly drawn)	0.104
C=CCNC(=O)[C@@H]1[C@H]2C(=O)O[C@H](c3ccccc3)[C@H](c3ccccc3)N2[C@H](c2ccc(OCCO)cc2)[C@@]12C(=O)Nc1ccc(C#CCNC(N)=O)cc12	0.216
CC(C)[Si](C#Cc1ccccc1)(O[C@H](c1ccccc1)c1cn(Cc2ccccc2)nn1)C(C)C	1.08
C=C(C(=O)CC[C@@H](OC(=O)c1cccnc1)c1cccc(OCCO)c1)C(C)C	0.597
CCCCN1CC=CC23O[C@@H]4/C=C\CCC(C)OC(=O)C4[C@H]2C(=O)N(CCO)[C@@H]3C1=O (stereo partly drawn)	-0.19
O=C/C=C/c1ccc(-c2ccccc2)cc1	-0.339
COc1cc(CO)cc(I)c1O[C@H]1C=C(C(=O)NCCO)C[C@@H](N(CCN2CCOCC2)C(=O)C2CCCO2)[C@@H]1O (stereo partly drawn)	0.34
CC(C)C[C@@H]1NC(=O)[C@H]2C[C@@H](C(=O)O)[C@@H](c3cccc(OCCO)c3)N2C1=O	0.492
COc1cc(Cc2cc3c(c(CCc4ccccc4)n2)[Si](C(C)C)(C(C)C)O[C@H]3c2ccccc2)cc(OC)c1OC	-0.288
